This test has as its system TDF. In words: cell number relative to DMSO (% of DMSO); higher = more cells (less growth inhibition / toxicity). The note with it: concentration: 10 µM; 24 h. A digest of the protocol: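 Compounds were applied at 10 µM for 24 h at 37 °C, in triplicate, to HCC1569 and TDF cells. The cells were then fixed and stained for H1.0, and nuclei were counterstained with DAPI. Nuclear H1.0 intensity or cell number is reported relative to the plate control as a percent, taking the median of replicates. Smoothing for positional effects was applied to HCC1569 values only.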
With `N#Cc1ccc(C(c2ccc(C#N)cc2)n2cncn2)cc1` [Letrozole], the cell number is 103.

Take `O=C1OC(C(O)CO)C(O)=C1O` (stereo not drawn) [Ascorbic acid]: the cell number came out at 103.

`CC(C)S(=O)(=O)N[C@H]1CCOC[C@@H]1c1ccc(-c2ccc(C#N)s2)cc1` yielded a cell number of 98.3.

Consider `Cc1ccc(=O)n(-c2ccccc2)c1` [Pirfenidone], for which the cell number came to 103.

As for `Cc1cccc(C)c1OCC(N)C(C)C.I` (stereo not drawn), the cell number came out at 108.

In the case of `COc1cc(C(O)CO)ccc1OS(=O)(=O)[O-].[K+]` (stereo not drawn) [MHPG sulfate potassium], the cell number is 105.

Take `COc1cc(Br)c(Nc2nc(-c3c(C)nc4ncccn34)cs2)c(Br)c1`: the cell number was 53.8.

`CC(C)(C)c1ccc(S(=O)(=O)NCc2ccc(C(=O)Nc3cccnc3)cc2)cc1`: the cell number was determined as 108.

The values are drawn from the supplement of paper PMC7156485.
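Also: TDF denotes transformed human dermal fibroblasts of mesenchymal origin.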
